Shown are actives, neighbours in structure and some others; about 5.7% of the full set was active somewhere.
hgDAF-12 ag: H. glycines DAF-12 receptor agonists, primary screen, cell-based, luminescence, HEK293, GAL4 fusion, UAS-luciferase; AID 687014, 2013; activation, % at 6.8 µM; HEK293 GAL4-hgDAF12 UAS-luciferase reporter, agonist luminescence; normalized to butyrate control; Nuclear hormone receptor DAF-12 (Heterodera glycines), GAL4 fusion; actives 1.8% (n = 370,000);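 active = activation above a cutoff set at the mean of all screened compounds plus 3 SD, cut at about 10% in these data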;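 note: 0% = DMSO wells and 100% = sodium butyrate wells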
DAX1 inh-1: DAX1 (NR0B1) inhibitors, primary screen, cell-based, HEK293, Gal4-DAX1, luciferase luminescence; HEK293 Gal4-DAX1 luciferase reporter; inhibition, % at 6.75 µM; actives 0.99% (n = 340,000);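 active = inhibition above the mean over all tested compounds plus 3 SD, cut at about 4.2% in these data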;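 note: 0% = DAX1-transfected cells with DMSO and 100% = empty-vector control cells with DMSO; inhibition shows as a rise in luminescence from relieved DAX1 repression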
Target sequence (P51843 207-470 limits assumed): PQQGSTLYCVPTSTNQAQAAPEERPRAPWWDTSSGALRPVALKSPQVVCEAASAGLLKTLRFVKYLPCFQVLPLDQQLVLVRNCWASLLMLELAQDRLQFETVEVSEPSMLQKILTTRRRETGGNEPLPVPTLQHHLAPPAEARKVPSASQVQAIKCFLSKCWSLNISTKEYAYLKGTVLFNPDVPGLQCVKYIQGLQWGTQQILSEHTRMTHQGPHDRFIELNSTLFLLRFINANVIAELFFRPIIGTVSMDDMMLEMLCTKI
hcDAF-12 act: H. contortus DAF-12 nuclear receptor activators, primary screen, cell-based, luminescence, HEK293, lit1-tk-luc reporter. AID 652067, 2013. HEK293 hcDAF-12 lit1-tk-luc reporter; 0% DMSO, 100% Δ7-dafachronic acid. actives 1.4% (n = 370,000). activation, % at 6.8 µM;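 active = activation above the mean of all tested compounds plus 3 SD, cut at about 5.5% in these data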;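 note: 100% = response to 3 µM Δ7-dafachronic acid high control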
DAX1 inh-2: DAX1 (NR0B1) inhibitors on StAR promoter, primary screen, cell-based, luminescence, SF-1 (NR5A1), full-length DAX-1 | HEK293T StAR-luciferase reporter, SF-1/DAX-1 repression relief | actives 1.1% (n = 370,000) | inhibition, % at 6.8 µM;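 active = inhibition above the mean over all tested compounds plus 3 SD, cut at about 3.6% in these data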;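 note: 0% = DAX-1 cells with DMSO and 100% = cells lacking DAX-1 with DMSO; higher inhibition means more luminescence from relief of DAX-1 repression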
ssDAF-12 act: S. stercoralis DAF-12 nuclear receptor activators, primary screen, cell-based, luminescence, HEK293, GRIP1 co-expression, lit1-tk-luc; Nuclear hormone receptor DAF-12 (Strongyloides stercoralis); HEK293 ssDAF-12/GRIP1 lit1-tk-luc reporter; % of 3 µM dafachronic acid response; activation, % at 6.8 µM; actives 1% (n = 370,000); AID 652126, 2013;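 active = activation above the mean over all tested compounds plus 3 SD, cut at about 0.9% in these data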;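 note: 0% = DMSO-only wells and 100% = 3 µM delta7-dafachronic acid wells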
AHR activator: AHR activators, primary screen, cell-based, luminescence, luciferase reporter, human; Aryl hydrocarbon receptor (Homo sapiens), P35869; AHR-responsive luciferase reporter cells; activation, % at 5 µM; actives 2.5% (n = 320,000); AID 2796, 2010; in the data active = activation above about 47%;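 note: 0% = vehicle wells and 100% = reference agonist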
Active calls of the source: *; x = not tested or not shown.

SMILES	hgDAF-12 ag	DAX1 inh-1	hcDAF-12 act	DAX1 inh-2	ssDAF-12 act	AHR activator
CCOC(=O)CN1CC23C=CC(O2)C(C(=O)Nc2cc(OC)ccc2OC)C3C1=O (configuration not stated)	-3.1	4.9*	-1.6	0.3	-1.1	6.2
O=C1OCC2=C1C(c1ccc(F)cc1)c1cc3c(cc1N2)OCO3 (configuration not stated)	-4.9	0.1	-0.4	4.2*	-0.6	x
COc1ccc(OC)c2sc(NC(=O)CCSc3ccccc3)nc12	1.4	-0.8	2.0	-0.7	-0.4	58.9*
COc1ccc(N/N=C(\C#N)C(=N)N2CCOCC2)cc1	8.5	5.3*	0.2	2.9	-1.3	19.0
O=[N+]([O-])c1cc(S(=O)(=O)NCc2ccco2)ccc1NN=Cc1ccccn1	1.2	x	-1.7	-0.1	-1.1	x
COc1ccccc1/C=N/NC(=O)c1ccc2c(c1)OCO2	4.1	4.3*	0.0	0.1	-0.9	51.2*
CCOc1ccccc1NC(=O)c1ccc(Cl)c(NC(=O)CC(c2ccccc2)c2ccccc2)c1	0.2	-0.2	-1.4	0.1	-0.8	79.9*
N/C(=N\OCc1ccccc1)c1nonc1N	10.6*	1.2	1.8	2.0	-0.9	18.7
CN1CCC(N(C)C(=O)COc2ccccc2Cl)CC1	-0.2	-0.2	-0.7	2.0	-1.1	-0.8
Cc1ccc(NC(=O)c2ccc3c(c2)C(=O)N(c2cc(C)ccc2C)C3=O)nc1	0.4	-0.3	-1.4	0.8	-0.8	5.1
CC(C)c1nnc(NC(=O)c2cccs2)s1	11.6*	-0.3	4.7	2.2	-0.2	52.5*
COc1ccc(OC)c(/C=C/c2nc3ccccc3[nH]c2=O)c1	-1.7	0.7	-0.3	-0.3	-1.2	59.8*
COC(=O)[C@H](C)NC(=O)Nc1cccc(Br)c1	0.3	1.3	-0.1	0.0	-1.3	1.6
CCOCCCNC(=O)C(Cc1ccccc1)NS(=O)(=O)c1cccc2nsnc12 (configuration not stated)	-0.1	4.5*	-0.5	0.2	-1.4	3.9
O=C(Nc1ccc2c(c1)OCO2)c1ccc(=O)[nH]n1	3.4	-1.1	0.8	1.6	-1.2	78.4*
CC1(C(=O)NS(=O)(=O)c2cccc(OC(F)F)c2)CCN1C(=O)CCc1cccs1 (configuration not stated)	1.1	x	-1.0	-0.1	-1.1	x
c1ccc(-c2cc3ccccc3[nH]2)cc1	3.9	0.3	1.9	-0.6	-0.3	50.3*
Cc1ccc(Nc2nc(Cl)nc3ncn(C)c23)c(C)c1	4.4	-1.4	-0.1	-0.3	-0.4	x
CCCCCN(C(=O)CCC(=O)OCc1ccc(Cl)cc1Cl)c1c(N)n(CCCC)c(=O)[nH]c1=O	-4.2	-0.9	-0.4	0.2	-1.0	-2.0
COc1cccc(CNc2ccc3c(c2)ncn3C)c1OC	0.1	2.7	0.3	0.2	-1.5	x
COCCCC1CCN(C(=O)CCc2nnc(CCCCc3ccccc3)o2)CC1	-2.2	0.3	-1.0	-1.1	-1.5	1.4
O=C(NCC(O)c1ccc([N+](=O)[O-])cc1)c1cccc(S(=O)(=O)N2CCCC2)c1 (configuration not stated)	-2.7	0.0	-1.3	0.8	-1.0	-0.7
CC(C)N1CCc2c(sc(NC(=O)C(F)(F)F)c2-c2nc3ccccc3s2)C1	9.0	x	-0.6	x	-0.1	x
C/C(=N\NC(=O)c1ccc2c(c1)OCO2)c1ccc2c(c1)OCO2	3.8	2.5	0.1	-0.1	-1.1	26.5
CCCN(CCC)Cc1cc(=O)oc2ccccc12	2.1	x	0.5	-1.1	-0.9	x
SMILES	hgDAF-12 ag	DAX1 inh-1	hcDAF-12 act	DAX1 inh-2	ssDAF-12 act	AHR activator
C#CCSc1nnc(-c2ccc(C)cc2)o1	11.1*	0.8	3.1	1.9	0.7	-7.1
Cn1cccc1C1C=C(c2ccc(C(C)(C)C)cc2)Nc2ncnn21 (configuration not stated)	2.7	-0.8	-1.0	-0.8	-1.4	66.5*
CC(C)N(C)c1ncnc2c1ncn2[C@H]1CN(Cc2ccc(-c3ccccc3)cc2)C[C@@H](CO)O1	0.1	x	-2.2	-0.9	-1.5	x
Cc1[nH]c2ccccc2c1C1(O)C(=O)N(C(C)C)c2ccccc21 (configuration not stated)	2.1	1.4	5.8*	0.0	-0.4	29.2
O=C1/C(=C/c2cccnc2)CCc2c1[nH]c1ccccc21	13.2*	-0.2	1.1	2.8	-1.1	72.8*
CC(C)N(Cc1nccn1C)C(=O)c1ccc2oc(Cc3ccccc3)nc2c1	-2.5	0.5	2.1	-0.9	-1.2	x
O=C(NCCCN1CCOCC1)C(=O)N/N=C/c1ccc2c(c1)OCO2	-1.4	4.4*	-0.5	0.1	-0.7	4.5
CCCCNC(=S)N/N=C/c1cc(C)ccc1C	-0.7	-1.2	-3.1	-1.1	-1.5	-0.4
Cc1nc2cc3c(cc2c(C)c1C(=O)OC(C)C)OCO3	5.9	1.6	-1.2	1.1	-0.7	63.6*
COc1cccc(-c2cc(-c3cccnc3)nc(N)c2C#N)c1	-4.4	1.6	-0.4	-0.5	-1.8	29.2
Cc1ccc(S(=O)(=O)N2CCCCC2)cc1NC(=O)C1COc2ccccc2O1 (configuration not stated)	3.9	-0.9	0.1	-0.6	-0.4	x
CC(C)[C@H](NC(=O)c1cccc(CN(Cc2ccccc2)C(=O)/C=C/c2ccccc2)c1)C(=O)O	0.1	-0.1	-0.7	-0.4	-1.6	0.1
COc1ccc(/C=N/n2c(=S)n(C)c3ccccc32)cc1OC	-0.2	-0.5	-0.7	-0.1	-0.8	7.2
COc1ccccc1-c1cc(C(=O)N2CCCC2)no1	9.2	2.8	6.5*	2.5	0.4	-2.6

Screening data (PubChem)
